Compound activity: PubChem BioAssay, National Center for Advancing Translational Sciences (NCATS)
TbPYK inhibitor = qHTS of Trypanosoma Brucei Inhibitors; Potency, µM (highest dose often 76.8 µM), inactives show top-dose activity, negative = inhibition, hits mostly inhibitors; actives 0.12% (n = 410,000); TbPYK enzyme, Kinase-Glo Plus ATP luminescence, 45 min; also: nearly all actives have a fitted effect of over 50% in size
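T. brucei PYK with substrate was exposed to pin-transferred compounds across a concentration series, then started with 130 uM ADP (final). After 45 min at room temperature, Kinase-Glo Plus luminescence was read, normalized and curve-fitted.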
Giardia FBPA inh-1 = qHTS Assay for Inhibitors of Fructose-1,6-bisphosphate Aldolase from Giardia Lamblia; Potency, µM (doses to about 59.6 µM), without a hit: at the highest dose activity, negative = inhibition, most hits filed as inhibitors; AID 2451, 2010; A8B2U2; actives 0.71% (n = 290,000); purified Giardia FBPA; also: nearly all actives have a fitted effect of over 55% in size
Target sequence (A8B2U2 whole entry, looked up): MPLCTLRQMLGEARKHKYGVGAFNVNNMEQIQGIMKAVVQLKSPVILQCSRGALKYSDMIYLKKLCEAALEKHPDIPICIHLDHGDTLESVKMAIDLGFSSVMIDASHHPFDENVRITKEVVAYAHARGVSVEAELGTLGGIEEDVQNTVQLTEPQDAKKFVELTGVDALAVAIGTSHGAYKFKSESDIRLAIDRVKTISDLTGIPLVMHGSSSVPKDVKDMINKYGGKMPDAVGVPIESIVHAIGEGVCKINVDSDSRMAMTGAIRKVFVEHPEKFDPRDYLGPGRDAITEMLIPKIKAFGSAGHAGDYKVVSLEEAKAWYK
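Giardia FBPA (40 nM reagent) was preincubated 10 min at RT with compound (up to 57.5 uM final), then substrate plus GAPDH/TPI/NAD/arsenate coupling system with diaphorase/resazurin was added; resorufin fluorescence (525/598 nm) was read after 20 min.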
LmPK inh = qHTS Assay for Inhibitors of Leishmania Mexicana Pyruvate Kinase (LmPK). Q27686. purified LmPK, Kinase-Glo ATP luminescence, 1 h. Potency, µM (doses to about 57.5 µM), inactives show at the highest dose activity change, negative = inhibition, most hits filed as inhibitors. actives 0.37% (n = 290,000). AID 1721, 2009
Target sequence (Q27686 whole entry, looked up): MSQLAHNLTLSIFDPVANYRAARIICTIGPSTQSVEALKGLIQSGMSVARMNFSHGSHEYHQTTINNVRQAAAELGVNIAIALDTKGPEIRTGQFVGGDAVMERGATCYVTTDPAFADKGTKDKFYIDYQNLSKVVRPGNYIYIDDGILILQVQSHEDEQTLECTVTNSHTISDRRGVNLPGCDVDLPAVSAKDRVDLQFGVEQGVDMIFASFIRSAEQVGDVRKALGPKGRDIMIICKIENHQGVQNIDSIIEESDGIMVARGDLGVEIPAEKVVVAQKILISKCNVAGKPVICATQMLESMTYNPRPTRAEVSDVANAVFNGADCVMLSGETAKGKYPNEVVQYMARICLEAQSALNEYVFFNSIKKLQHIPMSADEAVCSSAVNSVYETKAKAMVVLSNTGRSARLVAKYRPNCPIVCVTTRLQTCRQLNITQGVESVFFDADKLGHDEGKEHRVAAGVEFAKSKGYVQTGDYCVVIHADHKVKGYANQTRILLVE
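In 50 mM imidazole pH 7.2 with 7 mM MgCl2, LmPK (0.1 nM) turned over PEP (0.5 mM) and ADP (0.1 mM) for 1 h at room temperature. Luciferase read-out of ATP.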
RE007 growth inh = qHTS Assay for Inhibitors of the HIV-1 protein Vpr. S. pombe RE007 Vpr strain, BacTiter-Glo ATP luminescence, 24 h. Potency, µM (top dose mostly 92.2 µM), inactives show at the highest dose activity change, negative = less growth, hits mostly inhibitors. actives 0.21% (n = 360,000). AID 651644, 2012; active = well fitted falling curve with a large enough effect; inconclusive = small, poorly fitted or top-dose-only effect; inactive = no such curve, though single readings can be large or run the other way; also: nearly all actives have a fitted effect of over 50% in size
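Fission yeast RE007 carrying one integrated HIV-1 vpr copy, seeded at OD 0.01 in PMG+AL medium with 23 nL pinned compound. Grown 24 h at 30 degrees; viability read by BacTiter-Glo luminescence after 5 min.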
Giardia growth = qHTS Assay for Inhibitors of Fructose-1,6-bisphosphate Aldolase from Giardia Lamblia: Giardia lamblia growth inhibition | shares compounds with Giardia FBPA inh-1 | Giardia lamblia trophozoite growth inhibition | Potency, µM (doses to about 57.5 µM), for inactives: at the highest dose activity change, negative = inhibition, most hits filed as inhibitors | actives 5% (n = 1,500) | AID 2785, 2010;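 also: trophozoites exposed to compound for 48 h at 37 °C; nearly all actives have a fitted effect of over 70% in size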
Mammal cell tox = qHTS Assay for Inhibitors of Fructose-1,6-bisphosphate Aldolase from Giardia Lamblia: Mammalian cellular toxicity; shares compounds with Giardia FBPA inh-1; mammalian cell viability counter-screen, qHTS; Potency, µM (top dose mostly 57.5 µM), inactives show top-dose viability change, negative = toxicity, actives largely listed as inhibitors; actives 4% (n = 1,500);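 also: Chinese hamster ovary cells used as mammalian cytotoxicity surrogate; viability measured as cellular ATP by luminescence; compound exposure lasted 48 h before reading; nearly all actives have a fitted effect of over 60% in size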
Giardia FBPA inh-2 = qHTS Assay for Inhibitors of Fructose-1,6-bisphosphate Aldolase from Giardia Lamblia: Primary screen confirmation; purified Giardia aldolase enzyme activity, qHTS; shares compounds with Giardia FBPA inh-1; Potency, µM (titrated, usually from 57.5 µM), for the others: at the highest dose activity change, negative = inhibition, usual class: inhibitors; AID 2787, 2010; actives 5% (n = 1,500); also: nearly all actives have a fitted effect of over 45% in size
Rabbit FBPA inh = qHTS Assay for Inhibitors of Fructose-1,6-bisphosphate Aldolase from Giardia Lamblia: Rabbit FBPA Selectivity; Potency, µM (titrated, usually from 57.5 µM), inactives show top-dose activity, negative = inhibition, most hits filed as inhibitors; Rabbit muscle FBPA enzyme inhibition, selectivity counter-screen; shares compounds with Giardia FBPA inh-1; actives 4% (n = 1,500); also: nearly all actives have a fitted effect of over 60% in size
GAPDH counter = qHTS Assay for Inhibitors of Fructose-1,6-bisphosphate Aldolase from Giardia Lamblia: Coupling assay counterscreen confirmation; shares compounds with Giardia FBPA inh-1; GAPDH coupling enzyme counterscreen, biochemical, qHTS; Potency, µM (top dose mostly 57.5 µM), inactives show at the top dose activity change, negative = inhibition, hits mostly inhibitors; actives 6% (n = 1,500); AID 2795, 2010; also: nearly all actives have a fitted effect of over 55% in size
* = called active by the depositor; ? = inconclusive; nt = no result shown; [ ] = another dose, or the depositor's remark. Hits are enriched below; roughly 0.95% of the tested compounds scored in any of these assays. Unless noted, calls follow the shape of the dose curve; as a rule, active = well fitted curve in the direction sought with a large enough effect; inconclusive = small, poorly fitted or top-dose-only effect, or another doubt; inactive = no such curve, though single readings can be large; an effect the other way counts as inactive or inconclusive. % is scaled to controls: 0 for no effect and ±100 for the full control effect; potency is read from the fitted curve at half-maximal effect.

SMILES | TbPYK inhibitor | Giardia FBPA inh-1 | LmPK inh | RE007 growth inh | Giardia growth | Mammal cell tox | Giardia FBPA inh-2 | Rabbit FBPA inh | GAPDH counter
CCOc1ccc(N(CC(=O)Nc2ccc(OC)cc2)C2=NC3CS(=O)(=O)CC3S2)cc1 (stereo unspecified) | 3% | 13µM* | -1% | -7% | -12% | -14% | 3% | 6% | 10%
Cc1ccc(S(=O)(=O)N(C)CCN(C)S(=O)(=O)c2ccc(C)cc2)cc1 | 4% | nt | nt | -2% | nt | nt | nt | nt | nt
CCCCNC(=O)Oc1c(Br)cc2sc(=O)oc2c1Br | nt | 16µM* | 6% | nt | -15% | 11% | -5% | 1% | -15%
CC[C@@H]([C@H](C)O)n1ncn(-c2ccc(N3CCN(c4ccc(OCC5CO[C@@](Cn6cncn6)(c6ccc(F)cc6F)C5)cc4)CC3)cc2)c1=O (stereo partly specified) | 17% | nt | nt | nt | nt | nt | nt | nt | nt
COc1cccc(CN2CCNCC2)c1 | -6% | 3.5µM* | 2% | -3% | ? | -2% | 8% | 3% | 7%
CC(C)N1CCc2c(sc(NC(=O)Cc3ccccc3)c2C(N)=O)C1 | -2% | 13µM* | -6% | 0% | ? | 11% | 9% | 8% | 9%
Cc1oc(-c2ccc(C(=O)Nc3ccc(F)cc3F)cc2)nc1COc1ccccc1 | 3%[15.4 µM] | nt | nt | nt | nt | nt | nt | nt | nt
C=CC1=C(C(=O)O)N2C(=O)[C@@H](NC(=O)/C(=N\O)c3csc(N)n3)[C@H]2SC1 (stereo in doubt) | -9% | nt | nt | -7%[18.4 µM] | nt | nt | nt | nt | nt
COc1ccc(CNCc2cc3c(cc2[N+](=O)[O-])OCO3)cc1 | 2% | 13µM* | 1% | 1% | ? | -4% | -14% | -7% | 1%
CCOc1ccccc1CNC(=O)CSc1n[nH]c(-c2ccccc2)n1 | -4% | nt | nt | nt | nt | nt | nt | nt | nt
O=C(O)Cc1sc(Nc2ccc(Cl)cc2)nc1-c1cccs1 | -27% | 18µM* | -6% | -3% | 15% | -5% | 3% | 9% | 2%
N#CCC(C(=O)c1cccnc1)c1ccccc1 (stereo unspecified) | 1% | nt | nt | 0% | nt | nt | nt | nt | nt
O=C(NC(=S)Nc1ccccc1)c1cccs1 | 1% | ? | -1% | -13% | nt | nt | nt | nt | nt
Cc1nnc(NC(=O)CN2CC(C)OC(C)C2)s1 (stereo unspecified) | -2% | 2.5µM* | -7% | 0% | -5%[38.3 µM] | -7% | 0% | 2% | 4%
CC(=O)Nc1cccc(-c2csc(NCc3ccccc3)n2)c1 | -15% | 20µM* | 0% | -15% | 18% | -7% | 8% | 8% | 5%
Cc1ccc(C(=O)Nc2nnc(S(=O)(=O)N3CCOCC3)s2)cc1 | 0% | 18µM* | -4% | 6% | ? | 1% | ? | ? | 25µM*
Cc1ccccc1N1CCN(CC(=O)Nc2nccs2)CC1 | 1% | 11µM* | 0% | 8% | -15% | -4% | 6% | 6% | 6%
Cc1ccc(C(O)c2ncc(-c3cccc(F)c3)[nH]2)cc1 (stereo unspecified) | -7% | nt | nt | -21% | nt | nt | nt | nt | nt
CCN(CC)C(=O)c1sc2[nH]c(=S)n(-c3ccccc3)c(=O)c2c1C | 0% | ? | ? | -2% | nt | nt | nt | nt | nt
COc1cc2ccccc2cc1C(=O)Nc1cccc(-c2nc3cc(C)c(C)cc3o2)c1C | -3% | nt | nt | nt | nt | nt | nt | nt | nt
CCCOC(=O)c1cccc(NC(=O)c2cccnc2)c1 | -7% | 0% | 12% | -3% | nt | nt | nt | nt | nt
C/C(=N\NC(=O)Cc1csc(N2CCOCC2)n1)c1ccccc1 | nt | 7% | 5% | 1%[3.69 µM] | nt | nt | nt | nt | nt
CCCCn1cc2c(c1-c1ccc(Cl)cc1)c(=O)n(C)c(=O)n2C | 6% | nt | nt | nt | nt | nt | nt | nt | nt
COC(=O)c1ccc(CC(=O)c2c(C)cc(O)cc2O)o1 | -23% | 16µM* | 5% | 5% | -16% | 6% | 16µM* | 40µM* | ?
O=C(Nc1nnc(C2=COCCO2)o1)c1ccc(Cl)cc1 | -2% | 20% | 2% | ? | nt | nt | nt | nt | nt
SMILES | TbPYK inhibitor | Giardia FBPA inh-1 | LmPK inh | RE007 growth inh | Giardia growth | Mammal cell tox | Giardia FBPA inh-2 | Rabbit FBPA inh | GAPDH counter
O=C(Nc1nnc(C2=COCCO2)o1)c1ccc(Cc2ccccc2)cc1 | 7% | 18µM* | 0% | 4% | ? | -3% | 2% | 8% | -3%
S=c1nc[nH]c2c1ncn2C1CCCO1 (stereo unspecified) | -23% | 2.5µM* | 4% | -3% | 17%[38.3 µM] | 32µM* | -4% | -5% | -5%
C[C@H](CO)N1C[C@H](C)[C@H](CN(C)C(=O)Cc2ccccc2)OCc2cnnn2CCCC1=O | -2% | nt | nt | -9% | nt | nt | nt | nt | nt
O=C(N/N=C/c1ccccn1)c1cccc(S(=O)(=O)Nc2ccccc2Cl)c1 | -10% | 16µM* | -1% | 9% | ? | -10% | 6% | -20% | ?
Cc1ccc(C)c(S(=O)(=O)/N=C2\C=C(NS(=O)(=O)c3ccccc3)C(=O)c3ccccc32)c1 | -1% | nt | -4% | -8% | nt | nt | nt | nt | nt
COc1ccc(Br)cc1CN1CCN(Cc2c[nH]c3ccccc23)CC1 | -16% | 14µM* | -5% | -20% | 16µM* | -16% | 2% | 9% | 5%
O=c1c2cn[nH]c2[nH]c(=S)n1-c1ccccc1 | ? | ? | ? | -9% | nt | nt | nt | nt | nt
O=C(C1CCCN1S(=O)(=O)c1cccc2nsnc12)N1CCN(c2ccc(F)cc2)CC1 (stereo unspecified) | 2% | nt | 1% | 11% | nt | nt | nt | nt | nt
Cc1ccc2c(c1)N(C(=O)Nc1cccc3c1CCCC3)CC(C)O2 (stereo unspecified) | 1% | nt | nt | nt | nt | nt | nt | nt | nt
COc1ccc(OCc2nn[nH]n2)cc1 | 3% | 25µM* | 6% | 3% | ? | -6% | 12% | 7% | 22%
